Laboratory results: PubChem BioAssay AID1159580 (chemical genetic matrix, 2015)
About 2,000 (36%) of roughly 5,500 compounds were called active. Another 18% or so got no clear call; they are omitted. Rule as the data show it: active = normalized growth mostly below about 0.91 (no sharp cut-off); inconclusive = no clear call, values can overlap the other calls; inactive = mostly above about 0.92. Some of the results follow.

Assay: chemical genetic growth profiling, strain panel (AID 1159580);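 also: tested at 20 µM; growth read once vehicle control cultures reached saturation at 30 °C; 1 = growth at the plate median or of vehicle wells; lower values mean less growth of the strain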
Conditions: S. cerevisiae deletion strains, growth OD

Measured: normalized growth

CC1(C)Oc2ccc3ccc(=O)oc3c2CC1O (centres undefined)
inactive: locus YAL013W, strain DEP1, active compounds read low 0.994 | locus YAL021C, strain ccr4, active compounds read low 1 | locus YAL026C, strain drs2, active compounds read low 0.967 | locus YAL030W, strain snc1, active compounds read low 0.972 | locus YBL061C, strain skt5, active compounds read low 0.971 | locus YBR009C, strain hhf1, active compounds read low 0.94 | locus YBR021W, strain FUR4, active compounds read low 1.02 | locus YBR023C, strain chs3, active compounds read low 0.984 | locus YBR171W, strain sec66, active compounds read low 0.976 | locus YBR229C, strain ROT2, active compounds read low 0.998 | locus YBR231C, strain swc5, active compounds read low 0.976 | locus YBR279W, strain paf1, active compounds read low 0.987 | locus YCL011C, strain gbp2, active compounds read low 0.963 | locus YCL016C, strain dcc1, active compounds read low 0.988 | locus YCL029C, strain bik1, active compounds read low 1.01 | locus YCL061C, strain MRC1, active compounds read low 0.989 | locus YCL069W, strain vba3, active compounds read low 0.968 | locus YCR088W, strain abp1, active compounds read low 0.986 | locus YDL005C, strain med2, active compounds read low 0.975 | locus YDL035C, strain GPR1, active compounds read low 0.991 | locus YDL040C, strain nat1, active compounds read low 0.979 | locus YDL074C, strain BRE1, active compounds read low 1.01 | locus YDL101C, strain DUN1, active compounds read low 0.995 | locus YDL134C, strain PPH21, active compounds read low 0.974 | locus YDL185W, strain tfp1, active compounds read low 1.02 | locus YDL192W, strain arf1, active compounds read low 1.02 | locus YDR001C, strain nth1, active compounds read low 0.97 | locus YDR069C, strain doa4, active compounds read low 0.957 | locus YDR101C, strain arx1, active compounds read low 1.02 | locus YDR137W, strain rgp1, active compounds read low 0.99 | locus YDR150W, strain NUM1, active compounds read low 1.01 | locus YDR159W, strain sac3, active compounds read low 0.922 | locus YDR162C, strain NBP2, active compounds read low 0.978 | locus YDR195W, strain ref2 0.971 | locus YDR297W, strain sur2, active compounds read low 0.971 | locus YDR318W, strain mcm21, active compounds read low 0.977 | locus YDR334W, strain swr1, active compounds read low 0.982 | locus YDR335W, strain msn5, active compounds read low 0.993 | locus YDR388W, active compounds read low 1 | locus YDR392W, strain spt3, active compounds read low 0.91 | locus YDR502C, strain sam2, active compounds read low 0.994 | locus YEL003W, strain gim4, active compounds read low 0.977 | locus YEL037C, strain rad23, active compounds read low 0.982 | locus YEL061C, strain CIN8 (second series), active compounds read low 0.977 | locus YEL061C, strain CIN8, active compounds read low 0.992 | locus YER015W, strain faa2, active compounds read low 0.968 | locus YER016W, strain bim1, active compounds read low 0.996 | locus YER110C, active compounds read low 1.01 | locus YER111C, strain swi4, active compounds read low 0.982 | locus YER155C, strain BEM2 (second series), active compounds read low 0.956 | locus YER155C, strain BEM2, active compounds read low 1.01 | locus YER167W, strain BCK2, active compounds read low 0.978 | locus YFR010W, strain ubp6, active compounds read low 0.972 | locus YGL078C, strain dbp3, active compounds read low 0.999 | locus YGL086W, strain mad1, active compounds read low 1.04 | locus YGL167C, strain pmr1, active compounds read low 0.961 | locus YGL173C, strain kem1, active compounds read low 0.975 | locus YGL227W, strain vid30, active compounds read low 0.97 | locus YGL240W, strain doc1, active compounds read low 0.97 | locus YGL248W, strain PDE1, active compounds read low 0.998 | locus YGL253W, strain hxk2, active compounds read low 1 | locus YGR078C, strain PAC10, active compounds read low 0.999 | locus YGR135W, strain pre9, active compounds read low 0.978 | locus YGR252W, strain gcn5, active compounds read low 0.928 | locus YHR013C, strain ard1, active compounds read low 0.943 | locus YHR027C, strain rpn1, active compounds read low 0.973 | locus YHR030C, strain SLT2, active compounds read low 1 | locus YHR079C, strain IRE1 (second series), active compounds read low 1 | locus YHR094C, strain hxt1, active compounds read low 1.02 | locus YHR129C, strain ARP1, active compounds read low 1 | locus YHR142W, strain chs7, active compounds read low 0.996 | locus YHR200W, strain rpn10, active compounds read low 1.01 | locus YIL066C, strain RNR3, active compounds read low 1 | locus YIL073C, strain SPO22, active compounds read low 1.02 | locus YIL125W, strain kgd1, active compounds read low 1.02 | locus YIR030C, strain dcg1, active compounds read low 1.01 | locus YJL092W, strain hpr5, active compounds read low 0.989 | locus YJL095W, strain BCK1 (second series), active compounds read low 0.996 | locus YJL095W, strain BCK1, active compounds read low 0.986 | locus YJL115W, strain asf1, active compounds read low 0.984 | locus YJL129C, strain trk1, active compounds read low 0.977 | locus YJL134W, strain LCB3, active compounds read low 1 | locus YJL154C, strain vps35, active compounds read low 0.978 | locus YJL164C, strain tpk1, active compounds read low 1.01 | locus YJL166W, strain qcr8, active compounds read low 0.989 | locus YJL168C, strain set2, active compounds read low 1.01 | locus YJL187C, strain SWE1 (second series), active compounds read low 1.01 | locus YJL187C, strain SWE1, active compounds read low 0.976 | locus YJR043C, strain POL32, active compounds read low 0.995 | locus YKL009W, strain mrt4, active compounds read low 1.01 | locus YKL068W, active compounds read low 0.998 | locus YKL085W, strain MDH1 (second series), active compounds read low 1.01 | locus YKL085W, strain MDH1, active compounds read low 1.01 | locus YKL160W, strain elf1, active compounds read low 1.02 | locus YKR001C, strain vps1, active compounds read low 1.03 | locus YKR026C, strain gcn3, active compounds read low 0.957 | locus YKR091W, strain srl3, active compounds read low 0.965 | locus YLL001W, strain dnm1, active compounds read low 0.987 | locus YLL026W, active compounds read low 0.977 | locus YLL041C, strain sdh2, active compounds read low 0.989 | locus YLR027C, strain aat2, active compounds read low 0.982 | locus YLR039C, strain RIC1, active compounds read low 0.998 | locus YLR058C, strain SHM2, active compounds read low 0.992 | locus YLR102C, strain apc9, active compounds read low 1.01 | locus YLR221C, strain rsa3, active compounds read low 0.994 | locus YLR258W, strain gsy2, active compounds read low 0.971 | locus YLR262C, strain YPT6 (second series), active compounds read low 0.989 | locus YLR262C, strain YPT6, active compounds read low 0.956 | locus YLR268W, strain sec22, active compounds read low 1.05 | locus YLR320W, strain mms22, active compounds read low 0.998 | locus YLR330W, strain CHS5, active compounds read low 1 | locus YLR342W, strain FKS1 (second series), active compounds read low 1.02 | locus YLR342W, strain FKS1, active compounds read low 0.973 | locus YLR357W, strain rsc2, active compounds read low 0.961 | locus YLR370C, strain arc18, active compounds read low 0.976 | locus YLR371W, strain rom2, active compounds read low 1.01 | locus YLR384C, strain iki3, active compounds read low 0.976 | locus YLR418C, strain cdc73, active compounds read low 0.978 | locus YML016C, strain PPZ1, active compounds read low 1 | locus YML032C, strain rad52, active compounds read low 0.976 | locus YML120C, strain ndi1, active compounds read low 0.988 | locus YML124C, strain tub3, active compounds read low 0.994 | locus YMR058W, strain fet3, active compounds read low 0.979 | locus YMR078C, strain ctf18, active compounds read low 1.02 | locus YMR125W, strain sto1, active compounds read low 0.935 | locus YMR129W, active compounds read low 0.966 | locus YMR205C, strain PFK2, active compounds read low 0.941 | locus YMR223W, strain ubp8, active compounds read low 0.996 | locus YMR231W, strain pep5, active compounds read low 0.977 | locus YMR307W, strain GAS1, active compounds read low 1.04 | locus YNL067W, strain RPL9B, active compounds read low 1 | locus YNL071W, strain lat1, active compounds read low 0.988 | locus YNL209W, strain ssb2, active compounds read low 0.965 | locus YNL233W, strain BNI4, active compounds read low 1 | locus YNL248C, strain rpa49, active compounds read low 1.02 | locus YNL250W, strain rad50, active compounds read low 1.01 | locus YNL271C, strain bni1, active compounds read low 1.01 | locus YNL298W, strain CLA4, active compounds read low 1 | locus YNL307C, strain MCK1, active compounds read low 1.02 | locus YNL322C, strain KRE1 (second series), active compounds read low 0.967 | locus YNR049C, strain mso1, active compounds read low 0.97 | locus YNR052C, strain pop2, active compounds read low 1.02 | locus YOL006C, strain TOP1, active compounds read low 1.02 | locus YOL012C, strain htz1 0.905 | locus YOL147C, strain pex11, active compounds read low 1 | locus YOR001W, strain rrp6, active compounds read low 1.02 | locus YOR061W, strain CKA2, active compounds read low 1 | locus YOR069W, strain VPS5, active compounds read low 1 | locus YOR070C, strain gyp1, active compounds read low 0.987 | locus YOR080W, strain dia2, active compounds read low 0.975 | locus YOR083W, strain WHI5, active compounds read low 1.03 | locus YOR106W, strain vam3, active compounds read low 0.995 | locus YOR136W, strain idh2, active compounds read low 1.01 | locus YOR144C, strain elg1, active compounds read low 1 | locus YOR184W, strain ser1, active compounds read low 0.988 | locus YOR265W, strain rbl2, active compounds read low 0.987 | locus YOR270C, strain vph1, active compounds read low 1.02 | locus YOR290C, strain snf2, active compounds read low 0.924 | locus YOR316C, strain cot1, active compounds read low 1 | locus YPL051W, strain arl3, active compounds read low 1.02 | locus YPL078C, strain atp4, active compounds read low 1 | locus YPL106C, strain sse1, active compounds read low 0.95 | locus YPL240C, strain hsp82, active compounds read low 0.974 | locus YPL241C, strain CIN2, active compounds read low 0.996 | locus YPR119W, strain clb2, active compounds read low 0.997 | locus YPR141C, strain kar3, active compounds read low 1.01 | locus YPR163C, strain tif3, active compounds read low 1.01 | locus YPR167C, strain met16, active compounds read low 1 | strain wtn01, active compounds read low 1.05
